Pf growth 96h: Primary qHTS for delayed death inhibitors of the malarial parasite plastid, 96 hour incubation. P. falciparum luciferase reporter growth, 96 h. Potency, µM (series often up to 28.7 µM), inactives show top-dose activity change, negative = inhibition, hits mostly inhibitors. hit rate 6.9% among 320,000. AID 504834, 2011; also: potency is read from the fitted curve at half-maximal effect; % is scaled to controls: 0 for no effect and ±100 for the full control effect
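P. falciparum expressing integrated firefly luciferase grown in erythrocytes (2% hematocrit, 0.05% parasitemia final) with compounds for 96 hours at 37 C, 5% CO2. Growth inhibition read as loss of luminescence after adding luciferase detection reagent.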
HCMV antiviral: qHTS Assay for inhibitors of the human cytomegalovirus (HCMV) | HFF cells, HCMV-luciferase reporter, 72 h; hits give low values | activity change, negative = inhibition, % at 57.5 µM | hit rate 4.5% among 410,000 | AID 1259415, 2018; in the data active = activity change below about -60%; inconclusive = no clear call, values can overlap the other calls; inactive = above about -39%; also: % is scaled to controls: 0 for no effect and ±100 for the full control effect
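Two compound doses tested in HFFs infected with HCMV-luciferase, MOI 1 PFU/cell, 72 h at 37C. Lysate luminescence read with OneGlo; data normalized against buffer-only and 10uM Salinomycin inhibitor controls.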
HCV inh: qHTS Assay for Inhibitors of Hepatitis C Virus (HCV). Potency, µM (highest dose often 41.8 µM), for inactives: at the top dose activity change, negative = inhibition, most hits filed as inhibitors. hit rate 3.4% among 340,000. Huh7.5.1 HCVcc-Cre infection, luciferase reporter, 44 h. AID 651820, 2012; also: potency is read from the fitted curve at half-maximal effect; % is scaled to controls: 0 for no effect and ±100 for the full control effect
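Cells (1,000/well) were plated 4 h before compound, then infected with HCVcc-Cre virus (~0.5 moi). After 44 h further culture, infection was read as luciferase luminescence following a 15 min substrate incubation at room temperature.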
Sm TGR inh: qHTS Assay for the Inhibitors of Schistosoma Mansoni Peroxiredoxins | purified TGR, DTNB reduction, TNB absorbance 405 nm | Potency, µM (highest dose often 114 µM), for inactives: top-dose activity change, negative = inhibition, hits mostly inhibitors | hit rate 3% among 360,000 | AID 485364, 2010; also: potency is read from the fitted curve at half-maximal effect; % is scaled to controls: 0 for no effect and ±100 for the full control effect; nearly all actives have a fitted effect of over 60% in size
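TGR 20 nM + NADPH 100 uM (dispensed conc.), cpd preinc 15 min RT; start with NADPH (500 uM addition) then DTNB (15 mM addition). Kinetic TNB absorbance, 405 nm filter. Four-parameter Hill fit across titration.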
SARS PLpro yeast: qHTS of Yeast-based Assay for SARS-CoV PLP; S. cerevisiae expressing SARS-CoV PLpro, growth rescue; Potency, µM (titrated, usually from 32.9 µM), without a hit: top-dose activity, positive = growth rescue, actives largely listed as activators; hit rate 0.19% among 330,000; calls by dose curve; also: potency is read from the fitted curve at half-maximal effect; 0% is about no effect; nearly all actives have a fitted effect of over 55% in size
Pf growth 48h: Primary qHTS for delayed death inhibitors of the malarial parasite plastid, 48 hour incubation. hit rate 5.9% among 310,000. AID 504832, 2011. P. falciparum luciferase growth in erythrocytes, 48 h. Potency, µM (doses to about 28.7 µM), inactives show top-dose activity change, negative = inhibition, actives largely listed as inhibitors; also: potency is read from the fitted curve at half-maximal effect; % is scaled to controls: 0 for no effect and ±100 for the full control effect
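Parasite viability was followed by luminescence of a genomically integrated firefly luciferase. Cultures held 0.1% parasitemia at 2% hematocrit (final), incubated under 5% CO2 at 37 C.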
* marks the source's active call; other numbers are inactive results; i = inactive; ? = inconclusive; . = no result shown; ! = not active in a repeat; [ ] = dose if it differs, or a comment. Only some compounds are listed: those with a hit (about 15% of all), similar ones and a draw of the others. Unless noted, calls follow the shape of the dose curve; as a rule, active = well fitted curve in the direction sought with a large enough effect; inconclusive = small, poorly fitted or top-dose-only effect, or another doubt; inactive = no such curve, though single readings can be large; an effect the other way counts as inactive or inconclusive.

SMILES | Pf growth 96h | HCMV antiviral | HCV inh | Sm TGR inh | SARS PLpro yeast | Pf growth 48h
Cc1ccccc1NCC(=O)N/N=C/c1c(C)c(C(=O)c2ccc(Cl)cc2)n2ccccc12 | 4.7µM* | -7 | ? | -14% | ? | 13µM*
COc1cc2ccccc2cc1C(=O)N/N=C/c1cccs1 | . | -8 | . | . | . | .
COc1ccc(C2/C=C\CN(Cc3ccc(N(C)C)cc3)CC(=O)N2Cc2ccc(F)cc2)cc1 (stereo unspecified) | ? | 25 | -4%[8.37 µM] | 0% | -2% | ?
COCCN(C(=O)Cc1cccs1)C(C(=O)NCc1ccc(OC)cc1)c1ccc(C(C)C)cc1 (stereo unspecified) | 2.9µM* | -36 | -13% | -2% | -17% | 2.1µM*
Cc1cc(S(=O)(=O)NCC(c2ccc3c(c2)OCO3)N2CCOCC2)ccc1F (stereo unspecified) | 15µM* | -64* | 3% | 3% | -9% | ?
CN(C)c1ncnc2[nH]ncc12 | . | -10 | -4% | . | . | .
O=C(O)CCc1nc(-c2cccs2)no1 | ? | 10 | 8% | 7% | 1% | 18%
CC(C)C[C@H]1CN(CCCC[C@H]2CNC(=O)C(=O)N2Cc2ccccc2)C(=O)C(=O)N1CCc1ccc(O)cc1 | . | 3 | . | . | . | .
C/C(=N\NC(=O)C1CCCN(S(=O)(=O)c2ccccc2)C1)c1ccccn1 (stereo unspecified) | 49% | -93* | ? | 0% | 1% | 2.3µM*
Cc1ccc(-c2noc(CCC(=O)Nc3ccc4c(c3)OCO4)n2)cc1 | 2.3µM* | -29 | -9% | 0% | 5% | 23%
COc1cc(/C=N/NC(=O)CCn2c3ccccc3c3ccccc32)ccc1O | 1% | ? | 7.9µM* | 9% | -2% | -5%
C=C[C@@H]1c2ccccc2N(S(=O)(=O)c2ccc(C)cc2)[C@H](c2ccccc2)C1(C#N)C#N | ? | -40 | -27% | -19% | 1% | 3.7µM*
COCCNC(=O)C(C)(C)n1cc(NC(=O)COCc2ccccc2)cn1 | . | 1 | . | . | . | .
N/C(=N\N=C\c1ccc(Cl)cc1)N/N=C/c1ccc(Cl)cc1 | 0.85µM* | 6 | . | . | . | 0.76µM*
c1ccc(CN(CC2=NCCN2)c2ccccc2)cc1 | 12µM*! | ? | 1%[8.37 µM] | 0% | 3% | -25%
CC(=O)Nc1ccc(C(=O)NCCc2ccccc2)cc1 | -15% | 100 | 26% | 5µM* | -19% | 77%
CCCCCC(=O)N1CC2(CC)CN(C(=O)CCCCC)CC(CC)(C1)C2=O | ? | -33 | 20% | 5% | -1% | ?
CCOc1ccccc1C(=O)Nc1ccccc1O | . | 11 | 11µM* | -12% | -31% | ?
O=C(NCc1cccc(Cl)c1)c1ccc2ccccc2n1 | 14% | -30 | ? | 9% | -11% | -9%
COCCNC(=O)CSc1nnc(NC(=O)C2CC(=O)N(c3ccccc3OC)C2)s1 (stereo unspecified) | 30% | -28 | -16% | -7% | . | ?
CCOC(=O)N1CCN(C(=O)CN(C2CCCCC2)S(=O)(=O)c2ccc(C)cc2)CC1 | -4% | 11 | 9% | 20% | -1% | 10µM*
O=C(COc1ccc(F)cc1)N1CCCc2ccccc21 | 0% | ? | 0% | 55% | -14% | -2%
COc1cccc(CNc2ncnc3cc(OC)c(OC)cc23)c1 | ? | 21 | -15% | 1% | -3% | ?
CC(C)c1cccc(-c2nc3c(NC4CCC(O)CC4)nccc3[nH]2)c1 (stereo unspecified) | . | -6 | . | . | . | .
Cc1cccc(C)c1N/C=C/c1onc(C)c1[N+](=O)[O-] | 2% | -15 | 24% | 89µM* | . | -7%
SMILES | Pf growth 96h | HCMV antiviral | HCV inh | Sm TGR inh | SARS PLpro yeast | Pf growth 48h
CC1CN(S(=O)(=O)c2cccc(C(=O)Nc3ccc(S(=O)(=O)Nc4ncccn4)cc3)c2)CC(C)O1 (stereo unspecified) | -4% | -34 | 19% | -1% | 0% | ?
Cc1nnc(N/N=C/c2ccc([N+](=O)[O-])cc2)n1N | 31% | 3 | -3% | 53% | -6% | 90%
Cc1cccn2c(=O)c3cc(C#N)c(=O)n(-c4nnc(SCc5ccccc5F)s4)c3nc12 | . | -13 | . | 4% | . | .
CC1CCCN(c2ccc(C(=O)NCc3ccco3)cc2[N+](=O)[O-])C1 (stereo unspecified) | ? | -35 | ? | -5% | -42% | 4.1µM*
CN(C)[C@H]1CC[C@@]23CCCN2C(=O)CCC[C@H]3[C@H]1Cc1ccccc1 | . | 4 | . | . | . | .
N=c1oc2cc(O)ccc2cc1C(=O)Nc1ccc(Br)cc1 | 0.74µM* | -90* | ? | -13% | -25% | 46%
COc1ccccc1NC(=O)NCc1ccccc1F | 1% | -35 | -13% | 12% | -1% | 52%
CCOc1ccccc1N1CCN(CC(O)COc2ccc3c(C)cc(=O)oc3c2)CC1 (stereo unspecified) | -2% | 22 | ? | 2% | 3% | 8.3µM*
Cc1cc(C)nc(SCc2nc3nc(C)cc(C)n3c2Br)n1 | 1.5µM* | ? | 3% | ? | 1% | 10µM*
c1cc2c(cc1-c1cnc3n1CCC3)OCCO2 | . | ? | 10µM* | -4% | -1% | 31%
CCOC(=O)c1ccc(NC(=O)C(=O)NCc2ccc(/C=C(/C#N)C(=O)NCCOC)o2)cc1 | -10% | -24 | ? | 6% | 2% | 46%
O=C(Nc1nc(-c2ccncc2)cs1)c1ccc(S(=O)(=O)N2CCOCC2)cc1 | ? | 36 | -22% | -7% | 1% | ?
COc1ccc(C(C#N)=Cc2ccc(N(C)CCC#N)cc2)cc1 | . | 38 | . | . | . | .
COc1ccccc1NCC(O)Cn1c2ccccc2c2ccccc21 (stereo unspecified) | . | -29 | ? | 3% | -11% | ?
COc1cc2c3c(c1)C(C)CC(C)(C)N3C(=O)C2=O (stereo unspecified) | i | -9 | 21% | 0% | -4% | ?
COCCCn1c(SCC(=O)NCc2ccco2)nc2sc3c(c2c1=O)CCC3 | 3% | -33 | -24% | 40µM* | -6% | ?
CCc1ccc(C(C)NC(=S)NCc2ccc(F)cc2)cc1 (stereo unspecified) | 15µM* | 29 | ? | 3% | 11% | 13µM*
COCCn1c(=N)c(C(=O)NCCc2ccccc2)cc2c(=O)n3cccc(C)c3nc21 | . | -69* | 16% | . | . | .
COC(=O)CSc1nc2c(c(-c3ccc(C)o3)c1C#N)CCCC2 | 17% | -7 | 5.6µM* | 58% | -13% | -8%
